# Assay results: paper PMC7819943, “Rice protein-binding microarrays: a tool to detect cis-acting elements near promoter regions in rice”
# In all, about 39,000 sequences were measured (“fluorescence intensity (a.u.)”: median about 4,300, highest 2% from about 39,000 on). This is one part of a sample in which the highest values are shown more often than they occur.
# Target: T1, OsSMF1 (Oryza sativa, UniProt Q6ZLB0 1-436)
# T1 sequence: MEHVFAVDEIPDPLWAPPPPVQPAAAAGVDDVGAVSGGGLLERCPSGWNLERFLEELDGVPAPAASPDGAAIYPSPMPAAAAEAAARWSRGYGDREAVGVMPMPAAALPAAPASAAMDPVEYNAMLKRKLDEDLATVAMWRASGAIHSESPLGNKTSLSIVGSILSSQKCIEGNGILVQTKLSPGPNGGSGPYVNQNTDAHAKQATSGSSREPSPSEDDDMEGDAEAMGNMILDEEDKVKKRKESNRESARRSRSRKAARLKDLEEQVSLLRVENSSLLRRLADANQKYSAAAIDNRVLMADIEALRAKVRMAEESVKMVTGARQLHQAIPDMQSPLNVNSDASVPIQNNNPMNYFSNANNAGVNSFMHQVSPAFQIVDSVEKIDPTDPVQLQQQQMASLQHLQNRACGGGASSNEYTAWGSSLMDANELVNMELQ
# Test: protein-binding microarray (RPBM); PBS, 2% BSA, 51.3 ng/ul salmon testes DNA, 50 uM zinc acetate, 200 nM TF, 25 C, 1 h; high values mean tight binding
# Conditions: protein: recombinant; tags: N-terminal polyhistidine and DsRed monomer fusion (pET32a); chain copies: 2; label: CyDye5-dUTP incorporated in the synthesized complementary strand; 3' TTTTT single-stranded linker to array surface; dsDNA, one strand shown
# Procedure, shortened: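 For the binding signal, per-feature fluorescence intensity was read in arbitrary units on an Axon 4000B scanner. Before scanning, a 2% BSA-blocked custom Agilent array made double-stranded with Cy5-dUTP was washed after 1 h at 25 °C with 200 nM protein and 50 µM zinc acetate. The proteins were Ni–NTA-purified transcription factors with N-terminal polyhistidine and DsRed fusions, expressed in E. coli BL21-CodonPlus.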
row,Sequence,binding signal
1,CCCCACTGATGATGATGATGACTCGATTCTATTCCACCGCCGGAGTCACCTAGTGCAG,5550 fluorescence intensity (a.u.)
2,CACGTGTTTTCTCGATGTCCACGTGGTGATGTGGAATTGTCGGAGTCACCTAGTGCAG,14800 fluorescence intensity (a.u.)
3,GGCCTTGCCACGAGCCCACGAGAGGTTTGGTTGATGGGCCCGGAGTCACCTAGTGCAG,46500 fluorescence intensity (a.u.)
4,AGAGGGACGTCGACGCGTGGTGCCGTGGTGGTGTCGCTCGCGGAGTCACCTAGTGCAG,3400 fluorescence intensity (a.u.)
5,GGCCCCGTCGACGCTGTGCACCAAACACAATAAAGACATGCGGAGTCACCTAGTGCAG,3430 fluorescence intensity (a.u.)
6,TGATCAAAGGGTTTTACTAAAGGAGTTATGGTCTAATTTTCGGAGTCACCTAGTGCAG,64900 fluorescence intensity (a.u.)
7,AATGTTTGTAGCACGGGAGGCATACCACATACATACATTGCGGAGTCACCTAGTGCAG,3640 fluorescence intensity (a.u.)
8,TTCAACGGCGCGTGCCGACGTGGCCGCTGCGGCGTGCGTGCGGAGTCACCTAGTGCAG,10300 fluorescence intensity (a.u.)
9,ATTGCCACGTAGGCGCCACGTGGCGCCACATCAGCAAAACCGGAGTCACCTAGTGCAG,40700 fluorescence intensity (a.u.)
10,ACCACACCATCGAACATGGTGTAGCTCACGGTAGTCCCAACGGAGTCACCTAGTGCAG,41000 fluorescence intensity (a.u.)
11,GCGAGCTGTGCCGTTCTTGATCACCGAGGCGATGGCGGCGCGGAGTCACCTAGTGCAG,39200 fluorescence intensity (a.u.)
12,CACCCAAGAACCGGTGGTATTCTTTGGACACGAGAACTTTCGGAGTCACCTAGTGCAG,39100 fluorescence intensity (a.u.)
13,CTTCAAGAAGGTTACGCTGACAGAACGGCGACAACGTCCGCGGAGTCACCTAGTGCAG,3220 fluorescence intensity (a.u.)
14,GGGGAGGAGGACGAGTAACAGACGTGGTGGCCGCCGAGGCCGGAGTCACCTAGTGCAG,3490 fluorescence intensity (a.u.)
15,TGCTGTCGATGTGCTTATCTTTCGATTTATTCCTCTCATCCGGAGTCACCTAGTGCAG,3200 fluorescence intensity (a.u.)
16,GCGTGGCCACATCAGCCTCCTCTCTCCCTTCCTCATCTCTCGGAGTCACCTAGTGCAG,14700 fluorescence intensity (a.u.)
17,TCGCCAACTCGCGCCCAATCCCGGCTTGACACGTCACCCCCGGAGTCACCTAGTGCAG,42000 fluorescence intensity (a.u.)
18,TTAATACGTATGAATATATAAAGTTTATATATGCATGTACCGGAGTCACCTAGTGCAG,63000 fluorescence intensity (a.u.)
19,GGGGAGAGGGAGGAGGAGGAGGAGAGTGGCTACTAGTACTCGGAGTCACCTAGTGCAG,3380 fluorescence intensity (a.u.)
20,AGGACGAGACCCCATCCAACCACCCCAGCCACGTCAGCAACGGAGTCACCTAGTGCAG,34000 fluorescence intensity (a.u.)
21,CTTTCCCTATCTTTCTCCTCATCATATGTGTCATGATGCACGGAGTCACCTAGTGCAG,9020 fluorescence intensity (a.u.)
22,GTGAGACTGGCGAGGCCCTTCTTGCGTGGCGCTGCAAGCTCGGAGTCACCTAGTGCAG,7600 fluorescence intensity (a.u.)

row,Sequence,binding signal
1,CATTTCATATCAGAAGTGTGATCACTGTAACCCGCGGCGCCGGAGTCACCTAGTGCAG,64500 fluorescence intensity (a.u.)
2,GTCAAAGTTATAAAAGTTTGACCTCAACTTTGTCCAAAACCGGAGTCACCTAGTGCAG,24200 fluorescence intensity (a.u.)
3,AATCTCGGTGCTGAGTGGACATGAATGAATGATGGAATCTCGGAGTCACCTAGTGCAG,4150 fluorescence intensity (a.u.)
4,CTCTCTTCCTCTCTCTCTCCTCCGCGTAGGATTTAGCCTGCGGAGTCACCTAGTGCAG,3880 fluorescence intensity (a.u.)
5,CACTCAAAATCTCTTTCGTGTCCACCTCACCTTGCACCACCGGAGTCACCTAGTGCAG,4870 fluorescence intensity (a.u.)
6,AAACATCAATTGTATTATCCTTGAAAAGAAGGCACATCACCGGAGTCACCTAGTGCAG,44800 fluorescence intensity (a.u.)
7,TTCTACAACTTGGACCATAAAACGTGTAGTTTTGTGAAATCGGAGTCACCTAGTGCAG,3570 fluorescence intensity (a.u.)
8,ATACACACATATCCGCGCCATTATAAATTTGACAGCATTTCGGAGTCACCTAGTGCAG,3440 fluorescence intensity (a.u.)
9,TCCAGCTCTGAATTTCACTCTGCATGCATAAGTTGCAGGACGGAGTCACCTAGTGCAG,48100 fluorescence intensity (a.u.)
10,GTAGACGAAGACCTGGCAAGTCCTTGGGCTTAAATCTCACCGGAGTCACCTAGTGCAG,17800 fluorescence intensity (a.u.)
11,TTCGACACAGTCATACGTGAGTCGGATGGAGTTAGGTCTGCGGAGTCACCTAGTGCAG,4150 fluorescence intensity (a.u.)
12,GGTAGTCTGAAGCCTGTTGGTTATCCTCCTGGGAGTGTTGCGGAGTCACCTAGTGCAG,3220 fluorescence intensity (a.u.)
13,GTCCAGATTCGTTGTACTAGAATATGTCAGATCCAGTCCTCGGAGTCACCTAGTGCAG,3410 fluorescence intensity (a.u.)
14,CTATGGCTCATGAGCCAAAATTCAAAAGGCTAACGTTGGCCGGAGTCACCTAGTGCAG,43400 fluorescence intensity (a.u.)
15,TTAATTCTAATGCCACTTAAGCGCAACGTCAACACCACGTCGGAGTCACCTAGTGCAG,18200 fluorescence intensity (a.u.)
16,TTTAATTATATTATCACTGACATGTGGGTCCCACTATATGCGGAGTCACCTAGTGCAG,4330 fluorescence intensity (a.u.)
17,AATAATTTTCTCATTTTCTTTAACAGAAGATGACAATGCACGGAGTCACCTAGTGCAG,34800 fluorescence intensity (a.u.)
18,CACTGCCCATTCGCCACGTCCCCTAACGCTCCAGGTTTATCGGAGTCACCTAGTGCAG,11800 fluorescence intensity (a.u.)
19,TGTTTGTCGTGACTTAGCTTAGTTGTTGCTGTTGTTGAGCCGGAGTCACCTAGTGCAG,3400 fluorescence intensity (a.u.)
20,TTAATTAATTAACGTATGTACTCAGGAATTATATATAATACGGAGTCACCTAGTGCAG,35600 fluorescence intensity (a.u.)
21,CAACACCCGTCCGCCAGAGAAGACCATCGTGACGCCACTCCGGAGTCACCTAGTGCAG,4880 fluorescence intensity (a.u.)
